# Experimental data as given in PubChem BioAssay (NCATS).
# Records with an inconclusive call do not appear. Values without a mark were called inactive. Calls of active or inactive are those of the source. Calls follow the shape of the dose curve; as a rule, active = well fitted cell-killing curve with a large enough effect; inconclusive = small, poorly fitted or top-dose-only effect, or effect the other way; inactive = no such curve, though single readings can be large or run the other way.
# Test: Quantitative High-Throughput drug screen in 47 multiple myeloma cell lines against the NCATS MIPE library collection: SKMM1_PLB cell viability assay (AID 1919863); also: nearly all actives have a fitted effect of over 35% in size; as to viability: series mostly up to about 46 µM
# Details: SKMM1 myeloma viability, CellTiter-Glo ATP, 48 h; viability: stronger effect = lower value
# Summary of the method: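 ATP-based luminescence (CellTiter-Glo, 5 min RT incubation) quantified surviving cells following two days' treatment with MIPE 4.0 agents at 37 °C, 5% CO2.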
# Potency is read from the fitted curve at half-maximal effect.
Compound,viability [%],Potency
Cn1c(=O)c2[nH]cnc2n(C)c1=O,104,
CC[C@@]1(O)C(=O)OCc2c1cc1n(c2=O)Cc2cc3c(CN(C)C)c(O)ccc3nc2-1,,3.32 µM (active)
O=c1[nH]cc(F)c(=O)[nH]1,,13.2 µM (active)
NCCS(=O)(=O)O,109,
CC#C[C@]1(O)CC[C@H]2[C@@H]3CCC4=CC(=O)CCC4=C3[C@@H](c3ccc(N(C)C)cc3)C[C@@]21C,,4.18 µM (active)
CC[N+](CC)(CC)CCOc1cccc(OCC[N+](CC)(CC)CC)c1OCC[N+](CC)(CC)CC,112,
CC(CCc1ccc(O)cc1)NCCc1ccc(O)c(O)c1 (stereo unspecified),,18.7 µM (active)
Cc1ccccc1N1C(=O)c2cc(S(N)(=O)=O)c(Cl)cc2NC1C (stereo unspecified),117,
CS(=O)(=O)CCNCc1ccc(-c2ccc3ncnc(Nc4ccc(OCc5cccc(F)c5)c(Cl)c4)c3c2)o1,,23.5 µM (active)
COc1ccc2c(c1)c(CC(=O)O)c(C)n2C(=O)c1ccc(Cl)cc1,128,
COc1ccc2[nH]cc(CCNC(C)=O)c2c1,123,
NC(=O)NO,,10.5 µM (active)
CNCCCC12CCC(c3ccccc31)c1ccccc12,,18.7 µM (active)
COc1cc2nc(N3CCN(C(=O)c4ccco4)CC3)nc(N)c2cc1OC,,23.5 µM (active)
COc1ccccc1OCC(O)CN1CCN(CC(=O)Nc2c(C)cccc2C)CC1 (stereo unspecified),110,
O=C1c2c(O)ccc(O)c2C(=O)c2c(NCCNCCO)ccc(NCCNCCO)c21,,2.96 µM (active)
